In PubChem BioAssay (NCI):
“And” between values parts separate entries of the source, which are not always exact repeats. Identical values can stand only once. About 79,000 compounds went through this panel and 15% of them were active in at least one assay; those are over-represented in the sample as a whole. The source holds several records for some structures; these can differ, active in one and inactive in another. The source made the active and inactive calls. Rule as the data show it: active = growth inhibition above about 70%; inactive = the rest.

Assay: NCI Yeast Anticancer Drug Screen. Data for the sgs1 mgt1 strain (AID 161);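 also: 0% = growth of cultures given vehicle only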
Details: S. cerevisiae sgs1 mgt1 strain, stronger effect = higher value
Experimental: Growth inhibition of yeast strains with defined genetic alterations is measured as a screen for potential anti-cancer activity. Selected strains with alterations in DNA damage repair or cell cycle control were exposed to compounds and growth inhibition was measured relative to vehicle treated controls. The strain used in this assay is sgs1 mgt1

[1] = at 5.0 µM (retest, dose inferred, filed as 0.5)
[2] = at 50.0 µM (retest, dose inferred, filed as 5.0)

| Compound | growth inhibition [1] | growth inhibition [2] | growth inhibition (at 50.0 µM) |
| --- | --- | --- | --- |
| CC(O)CN1C(=O)c2cccc3cc([N+](=O)[O-])cc(c23)C1=O (stereo unspecified) | -13% (inactive) | 15% (inactive) | 58% (inactive) |
| c1ccc(N/N=C2\CC(c3ccccc3)Oc3ccccc32)cc1 (stereo unspecified) | -5% (inactive) | 26% (inactive) | 74% (active) |
| Cc1cnc(/C=N\NC(N)=S)c2cccc(N)c12 | 16% (inactive) and 8% (inactive) | 83% (active) and 30% (inactive) | 61.1% (inactive) and 63% (inactive) |
| CCSc1c2ccccc2c(-c2nc(F)nc(F)n2)n1CCc1ccccc1 | -15% (inactive) | 70% (active) | 87.7% (active) |
| CN(C)CCC(=O)c1c[nH]c2ccccc12 | 15% (inactive) | 57% (inactive) | 63% (inactive) |
| Cc1c(N=Nc2ccc(Cl)cc2)c(C)n(C2OC(CO)C(O)C(O)C2O)c(=S)c1C#N (stereo unspecified) | 1% (inactive) | 65% (inactive) | 87% (active) |
| O=c1[nH]c(=O)n(CCCO)cc1F | 58% (inactive) | 76% (active) | -33.4% (inactive) |
| S=C1NC2=C(CSC/C2=C\c2ccc(Cl)cc2)C(c2ccc(Cl)cc2)N1 (stereo unspecified) | 6% (inactive) | 92% (active) | 96.5% (active) |
| CC1=NN(C(=O)CC(=O)N(C(=O)c2ccccc2)c2ccc(Cl)cc2)C(=O)C1N=Nc1ccc([N+](=O)[O-])cc1 (stereo unspecified) | -1% (inactive) | 49% (inactive) | 77.7% (active) |
| O=C(CCCN1CCC2(CC1)OC(=O)N(c1ccccc1)C2=O)c1ccccc1 | 48% (inactive) | 69% (inactive) | 85.9% (active) |
| CCOC(=O)C1=C(C)NC(C)=C(C(=O)OCC)C1c1ccc(Cl)cc1 | -1% (inactive) | 98% (active) | – |
| CN1CCN(c2ccc3nc(-c4ccc5nc(-c6ccc(O)cc6)[nH]c5c4)[nH]c3c2)CC1 | 43% (inactive) | 99% (active) | 99.2% (active) |
| CCCC(=O)OC(OC(=O)CCC)c1ccc([N+](=O)[O-])o1 | 14% (inactive) | 55% (inactive) | 53.4% (inactive) |
| COc1ccc2c(Cc3c4ccccc4cc4ccccc34)cncc2c1O | 30% (inactive) | 95% (active) | 92.8% (active) |
